# The sample as a whole holds a higher share of hits than the screen did.
# STK33 kin inh: inhibitors of human STK33 kinase; Q9BYT3; ADP-Glo luminescence, MBP substrate; inhibition, % at 12.5 µM; 27,000 tested, 0.44% active; AID 2322; in the data active means inhibition above about 20%; inconclusive means no clear call, values can overlap the other calls
# Target sequence (Q9BYT3 whole entry, looked up): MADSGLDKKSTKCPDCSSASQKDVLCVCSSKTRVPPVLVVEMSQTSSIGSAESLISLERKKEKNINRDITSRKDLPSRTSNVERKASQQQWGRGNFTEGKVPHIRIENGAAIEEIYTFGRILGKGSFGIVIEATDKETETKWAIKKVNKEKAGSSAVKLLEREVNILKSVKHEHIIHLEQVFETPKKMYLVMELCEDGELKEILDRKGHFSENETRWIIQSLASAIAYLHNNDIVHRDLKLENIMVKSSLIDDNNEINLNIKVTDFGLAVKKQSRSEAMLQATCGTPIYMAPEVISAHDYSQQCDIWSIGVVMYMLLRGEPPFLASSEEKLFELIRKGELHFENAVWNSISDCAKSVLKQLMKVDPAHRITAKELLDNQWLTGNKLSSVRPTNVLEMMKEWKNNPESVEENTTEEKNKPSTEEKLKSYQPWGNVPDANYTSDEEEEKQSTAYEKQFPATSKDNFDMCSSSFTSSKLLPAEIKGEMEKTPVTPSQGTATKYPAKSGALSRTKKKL
# NOMO-1 viab: STK33 inhibitor candidate reducing NOMO-1 cell viability; NOMO-1 AML viability, CellTiter-Glo luminescence, 72 h; inhibition, % (no concentration beside the values); 37,000 tested, 7.5% active; AID 2330; in the data active means inhibition above about 80%; inconclusive means no clear call, values can overlap the other calls
# PD-1 reversal: reversal of PD-1 mediated T-cell inhibition; primary human CD4 T cells, PD-L1 beads, CellTiter-Glo 96 h; activation, % (concentration not given with the values); 29,000 tested, under 10 active; AID 2316; call rule not given here;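 further: 0% = median vehicle wells and 100% = positive control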
# * hit, by the source's call; ? = inconclusive; . = no result shown.
SMILES,STK33 kin inh,NOMO-1 viab,PD-1 reversal
C[C@H]1CN([C@@H](C)CO)C(=O)Cc2cc(NS(C)(=O)=O)ccc2O[C@H]1CN(C)Cc1ccc(C(=O)Nc2ccccc2N)cc1,.,83.8*,-0.8
COc1ccc(CC(N)C(=O)N[C@H]2[C@@H](O)[C@H](n3cnc4c(N(C)C)ncnc43)O[C@@H]2CO)cc1 (stereo partly specified),-0.3,97.8*,-25.4
CC(=O)c1cccc(NC(=O)Cc2ccccc2[N+](=O)[O-])c1,-2.8,23.5,0.0
COc1ccc(CN(C)C[C@H]2Oc3ccc(NC(=O)Nc4cccc5ccccc45)cc3C(=O)N([C@H](C)CO)C[C@@H]2C)cc1,.,24.3,-0.5
COc1ccc(S(=O)(=O)Nc2ccc3c(c2)CC(=O)N([C@@H](C)CO)C[C@H](C)[C@H](CN(C)Cc2ccc(Oc4ccccc4)cc2)O3)cc1,4.5,27.7,4.3
C[C@H](CO)N1C[C@H](C)[C@@H](CN(C)CC2CCCCC2)Oc2ccc(NC(=O)CCCCCC(=O)Nc3ccccc3N)cc2C1=O,.,25.9,1.2
COC(=O)c1ccc(NC(=O)C(C)N(c2ccc(C)cc2)S(C)(=O)=O)cc1 (stereo unspecified),-2.5,16.7,-1.2
Cc1c(S(=O)(=O)c2ccc(Cl)cc2)csc1C(=O)N(c1ccccc1)S(C)=O (stereo unspecified),.,65.6,-0.2
CC1(C)Cc2nc3sc4c(SCC(=O)NCc5ccccc5)ncnc4c3cc2CO1,0.6,119.1*,-7.5
C[C@H]1CN([C@@H](C)CO)C(=O)c2cccc(NC(=O)C3CC3)c2O[C@H]1CN(C)Cc1ccc(Cl)c(Cl)c1,.,-1.7,-1.4
C[C@@H]1CN([C@@H](C)CO)C(=O)c2cc(NC(=O)Cc3cn(C)c4ccccc34)ccc2O[C@H]1CN(C)Cc1ccc(C(=O)Nc2ccccc2N)cc1,.,50.6,-1.5
C[C@@H]1CN([C@@H](C)CO)C(=O)Cc2cc(NS(=O)(=O)c3ccc(F)cc3)ccc2O[C@@H]1CN(C)Cc1ccc(C(F)(F)F)cc1,4.9,102.6*,-2.8
Cc1cc(C)cc(-c2nc3cc(NC(=O)COc4ccccc4[N+](=O)[O-])ccc3o2)c1,5.7,33.7,-0.7
Cc1cccc(NC(=O)C(C)N(c2ccc(Oc3ccccc3)cc2)S(C)(=O)=O)c1 (stereo unspecified),-2.0,15.2,0.6
COC(=O)c1ccccc1NC(=O)CN(c1ccc(F)cc1)S(C)(=O)=O,-3.2,-5.4,0.8
C[C@H]1CN([C@@H](C)CO)C(=O)c2cccc(NC(=O)Nc3cccc4ccccc34)c2O[C@@H]1CN(C)C(=O)Nc1ccc(F)cc1,.,23.1,-2.3
COc1cc(CC(C)C(C)Cc2ccc(O)c(OC)c2)ccc1O (stereo unspecified),1.6,121.2*,-12.1
CC1(C)C(=O)[C@@H]2O[C@@H]2[C@@]2(C)C1CC(=O)[C@]1(C)C2CC[C@@]2(C)[C@H](c3ccoc3)OC(=O)[C@H]3O[C@]321 (stereo partly specified),1.0,37.2,.
C[C@H]1CN([C@@H](C)CO)C(=O)Cc2cc(NC(=O)Cc3cn(C)c4ccccc34)ccc2O[C@H]1CN(C)Cc1ccc(C(=O)Nc2ccccc2N)cc1,.,120.1*,-2.3
CC(=NC1CC1)c1c(C)[nH]n(-c2nc3ccccc3s2)c1=O,.,53.6,-1.1
COc1cc(C)c2c(c1C=O)Oc1c(c(C)c(O)c3c1C(O)OC3=O)OC2=O (stereo unspecified),14.8,0.1,.
Cc1ccnc(NC(c2cccc(F)c2)c2ccc3ccc(C)nc3c2O)c1 (stereo unspecified),1.1,115.8*,.
C[C@H]1CN([C@@H](C)CO)C(=O)c2cccc(NC(=O)Nc3ccc(C(F)(F)F)cc3)c2O[C@H]1CN(C)C(=O)Nc1ccccc1,.,103.3*,-8.1
CC(Sc1nc2ccccc2c(=O)[nH]1)C(=O)Nc1ccc(Cl)cc1 (stereo unspecified),-1.2,-9.7,-0.8
COc1ccc(-n2nnnc2SCC(=O)Nc2cc(C)c(Cl)cc2OC)cc1,6.9,92.2*,-7.1
SMILES,STK33 kin inh,NOMO-1 viab,PD-1 reversal
Fc1ccc(C=Nc2ccc3ccccc3c2)cc1,.,17.3,-1.0
Cc1cc(O)c(C=O)c2c1C(=O)Oc1c(C)c(O)c3c(c1O2)C(O)OC3=O (stereo unspecified),58.8*,-1.5,.
CSC1=N/C(=C\c2ccc(Cl)cc2)C(=O)N1CCc1c[nH]c2ccccc12,.,84.9*,-0.6
O=C(COc1ccc([N+](=O)[O-])cc1)Nc1cccc(O)c1,-0.2,2.8,1.3
C[C@@H]1CN([C@H](C)CO)C(=O)c2cc(NC(=O)Nc3ccc(F)cc3)ccc2O[C@H]1CN(C)Cc1ccc(-c2ccccc2)cc1,.,126.1*,-11.3
COc1ccc([Si](C)(C)[C@H]2[C@H](CCn3cc(CCO)nn3)O[C@@]3(C(=O)N(Cc4cccc(N5CCOC5=O)c4)c4ccccc43)[C@@H]2C)cc1,20.7*,.,.
C[C@@H]1CN([C@@H](C)CO)C(=O)c2cccc(NC(=O)Nc3ccc4c(c3)OCO4)c2O[C@@H]1CN(C)Cc1ccc(C(=O)O)cc1,.,-0.3,1.9
Cc1ccc(-c2cc(C(F)F)n3ncc(C(=O)NCc4cn(C)nc4C)c3n2)cc1,3.9,34.2,-7.8
c1cc(-c2nc3ccccc3s2)nc(-c2nc3ccccc3s2)c1,.,14.5,0.0
C[C@H]1CN([C@@H](C)CO)C(=O)c2cccc(NC(=O)Nc3ccc(C(F)(F)F)cc3)c2O[C@H]1CN(C)Cc1ccncc1,.,-4.4,.
COc1ccc(S(=O)(=O)Nc2ccc3c(c2)CC(=O)N([C@H](C)CO)C[C@@H](C)[C@H](CN(C)Cc2ccccc2)O3)cc1,0.8,-10.2,1.6
COc1ccc(C2C3=C(CC(C)(C)CC3=O)Nc3ccccc3N2C(C)=O)cc1COc1ccc(F)cc1 (stereo unspecified),1.2,9.1,0.2
O=C(CN1CC(=O)Oc2ccccc21)Nc1ccc(O)cc1,.,111.1*,-4.2
CCC(=O)N(Cc1cc2ccccc2[nH]c1=O)c1cccc(C)c1,-0.5,-6.7,3.1
COc1ccc(-c2nc3cc(C(C)C)ccc3o2)cc1NC(=O)COc1ccc(C)cc1,-2.8,19.1,0.0
C[C@@H]1CN([C@@H](C)CO)C(=O)Cc2cc(NC(=O)Nc3ccc(C(F)(F)F)cc3)ccc2O[C@@H]1CN(C)Cc1ccncc1,-0.9,115.8*,-4.3
C[C@@H]1CN([C@@H](C)CO)C(=O)c2cccc(NC(=O)Nc3ccc(F)cc3)c2O[C@H]1CN(C)Cc1ccccc1,.,101.6*,-5.6
C[C@@H]1CN([C@H](C)CO)C(=O)Cc2cc(NS(C)(=O)=O)ccc2O[C@H]1CN(C)Cc1ccc(C(=O)Nc2ccccc2N)cc1,.,22.0,-0.4
C[C@@H]1CN([C@@H](C)CO)C(=O)c2cccc(NC(=O)Nc3ccc4c(c3)OCO4)c2O[C@H]1CN(C)Cc1ccc(C(=O)Nc2ccccc2N)cc1,.,126.3*,-2.3
Cc1ccc(C(=O)OC(c2ccccc2)c2nccc3ccccc23)cc1 (stereo unspecified),.,37.9,-0.1
C[C@@H]1CN([C@H](C)CO)C(=O)c2cc(NC(=O)Nc3ccc(C(F)(F)F)cc3)ccc2O[C@@H]1CN(C)Cc1ccccc1,.,89.2*,-0.8
COc1ccc([Si](C)(C)[C@@H]2[C@@H](CCO)O[C@]3(C(=O)N(Cc4ccc(NC(C)=O)cc4)c4ccccc43)[C@H]2C)cc1,14.7,.,.

# Assay outcomes: PubChem, Broad Institute
